{
  "source": "PubChem BioAssay (NCATS)",
  "key": {"[1]": {"test": "Immunotoxin (HA22) sensitization/mitigation study. Vehicle arm (PBS) (AID 1159510)"}, "[2]": {"test": "Immunotoxin (SS1P) sensitization/mitigation study. Vehicle arm (DMEM) (AID 1159513)"}},
  "note": "Activity calls are given as the source filed them. No rule for the calls is given here. Potency is read from the fitted curve at half-maximal effect.",
  "data": [
    {"compound": "N#CCNC(=O)c1ccc(-c2ccnc(Nc3ccc(N4CCOCC4)cc3)n2)cc1", "values": [
      {"measurement": "Potency", "setting": "[1]", "value": "5.26 µM (active)"},
      {"measurement": "Potency", "setting": "[2]", "value": "16.6 µM (active)"}
    ]},
    {"compound": "CCc1cc(Nc2nccc(-c3c(-c4ccc(OC)c(C(=O)Nc5c(F)cccc5F)c4)nc4ccccn34)n2)c(OC)cc1N1CCC(N2CCN(S(C)(=O)=O)CC2)CC1", "values": [
      {"measurement": "Potency", "setting": "[1]", "value": "3.72 µM (active)"},
      {"measurement": "Potency", "setting": "[2]", "value": "inactive"}
    ]},
    {"compound": "CNC(=O)c1cc(Oc2ccc(NC(=O)Nc3cc(C(C)(C)C)nn3-c3ccc4ncccc4c3)c(F)c2)ccn1", "values": [
      {"measurement": "Potency", "setting": "[1]", "value": "6.62 µM (active)"},
      {"measurement": "Potency", "setting": "[2]", "value": "23.5 µM (active)"}
    ]},
    {"compound": "O=C(O)[C@@H](c1ccc(OCc2ccc3ccccc3n2)cc1)C1CCCC1", "values": [
      {"measurement": "Potency", "setting": "[1]", "value": "inactive"},
      {"measurement": "Potency", "setting": "[2]", "value": "inactive"}
    ]},
    {"compound": "Cc1cc(C=c2sc3nc4ccccc4n3c2=O)c(C)n1-c1ccccc1", "values": [
      {"measurement": "Potency", "setting": "[1]", "value": "18.7 µM (active)"},
      {"measurement": "Potency", "setting": "[2]", "value": "9.35 µM (active)"}
    ]},
    {"compound": "C[C@@H]1CCN(C(=O)CC#N)C[C@@H]1N(C)c1ncnc2[nH]ccc12", "values": [
      {"measurement": "Potency", "setting": "[1]", "value": "inactive"},
      {"measurement": "Potency", "setting": "[2]", "value": "inactive"}
    ]},
    {"compound": "CCN(CC)CCCCNc1ncc2cc(-c3cc(OC)cc(OC)c3)c(NC(=O)NC(C)(C)C)nc2n1", "values": [
      {"measurement": "Potency", "setting": "[1]", "value": "20.9 µM (active)"},
      {"measurement": "Potency", "setting": "[2]", "value": "20.9 µM (active)"}
    ]},
    {"compound": "COc1cc2ncn(-c3cc(OCc4ccccc4C(F)(F)F)c(C(N)=O)s3)c2cc1OC", "values": [
      {"measurement": "Potency", "setting": "[1]", "value": "0.296 µM (active)"},
      {"measurement": "Potency", "setting": "[2]", "value": "0.166 µM (active)"}
    ]},
    {"compound": "C#Cc1cccc(Nc2ncnc3cc(OC)c(OCCCCCCC(=O)NO)cc23)c1", "values": [
      {"measurement": "Potency", "setting": "[1]", "value": "0.132 µM (active)"},
      {"measurement": "Potency", "setting": "[2]", "value": "0.526 µM (active)"}
    ]},
    {"compound": "CN(C)CC=CC(=O)Nc1cc2c(Nc3ccc(F)c(Cl)c3)ncnc2cc1O[C@H]1CCOC1", "values": [
      {"measurement": "Potency", "setting": "[1]", "value": "1.48 µM (active)"},
      {"measurement": "Potency", "setting": "[2]", "value": "6.62 µM (active)"}
    ]},
    {"compound": "CCN1CCN(CC(=O)Nc2ccc(-c3cccc4c(=O)cc(N5CCOCC5)oc34)c3sc4ccccc4c23)CC1", "values": [
      {"measurement": "Potency", "setting": "[1]", "value": "0.935 µM (active)"},
      {"measurement": "Potency", "setting": "[2]", "value": "1.66 µM (active)"}
    ]}
  ]
}
